D1 ag: Allosteric Agonists of the Human D1 Dopamine Receptor: qHTS. D(1A) dopamine receptor (Homo sapiens), P21728. activation, % at 2 µM. HEK293 T-REx D1 cells, calcium flux, agonist mode. 360,000 tested, 1% active; in the data active = activation above about 30%; note: 0% is about no effect
Target sequence (P21728 whole entry, looked up): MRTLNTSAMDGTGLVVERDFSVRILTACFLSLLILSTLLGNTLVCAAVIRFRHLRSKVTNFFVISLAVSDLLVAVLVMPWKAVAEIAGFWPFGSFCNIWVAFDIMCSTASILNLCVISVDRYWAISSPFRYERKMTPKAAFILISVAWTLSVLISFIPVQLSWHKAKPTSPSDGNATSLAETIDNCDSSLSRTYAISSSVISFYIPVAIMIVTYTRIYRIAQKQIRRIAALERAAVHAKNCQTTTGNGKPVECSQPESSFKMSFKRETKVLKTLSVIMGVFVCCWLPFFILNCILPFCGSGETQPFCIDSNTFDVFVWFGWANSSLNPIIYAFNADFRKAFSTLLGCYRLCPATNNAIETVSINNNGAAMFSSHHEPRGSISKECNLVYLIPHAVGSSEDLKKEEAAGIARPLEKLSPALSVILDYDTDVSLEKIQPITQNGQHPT
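Tetracycline-induced HEK293 TREx D1 cells, force-coupled to calcium signalling, were dye-loaded with a no-wash calcium kit. Compound was pin-added after a 10 s baseline. Fluorescence was read kinetically at 1 cycle/s for 180 s, with calcium rises flagged as agonism.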
D3 ag: qHTS of D3 Dopamine Receptor Agonist: qHTS. D(3) dopamine receptor (Homo sapiens), P35462. max activation, %. D3R DiscoveRx beta-arrestin cells, luminescence, 90 min. 410,000 tested, 0.58% active; in the data active = max activation above about 30%; note: 0% is about no effect
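Agonist mode: compounds and dopamine controls were applied to plated cells for 90 min at 37 degrees C after an overnight attachment at 1500 cells/well. Luminescent read-out followed 30 - 60 minutes at room temperature with DiscoveRx detection reagent.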
DRD3 antagonist: qHTS of D3 Dopamine Receptor Antagonist: qHTS | D(3) dopamine receptor (Homo sapiens), P35462 | D3R cells, DiscoveRx beta-arrestin luminescence, antagonist mode; active compounds read low | max response, negative = inhibition, % | 360,000 tested, 2.5% active; in the data active = max response below about -50%; inconclusive = no clear call, values can overlap the other calls; note: % is set by controls: 0 for no effect and ±100 for the full control effect
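Cells plated overnight at 1500 cells/well, then exposed to library compounds with dopamine controls for 90 minutes at 37 degrees C. DiscoveRx reagent added for 30–60 minutes at room temperature; luminescence read, quantitative HTS format.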
D1 antag: Antagonist of Human D 1 Dopamine Receptor: qHTS; HEK293 TREx D1 cells, calcium flux, dopamine EC80; active compounds read low; 360,000 tested, 3.2% active; AID 504652, 2011; D(1A) dopamine receptor (Homo sapiens), P21728; activity change, negative = inhibition, % at 10 µM; in the data active = activity change below about -30%; note: % is set by controls: 0 for no effect and ±100 for the full control effect
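Kinetic fluorescence of a calcium dye serves as the read-out. D1-expressing Hek293 Trex cells, induced overnight at 30 C, are exposed to compound for 180 s before an EC80 dopamine addition, then read 180 s further.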
D1 potentiator: Potentiators of Human D1 Dopamine Receptor: qHTS. D(1A) dopamine receptor (Homo sapiens), P21728. HEK293 TREx D1 cells, calcium flux, dopamine EC20 potentiation. potentiation, % at 10 µM. 360,000 tested, 0.036% active. AID 504651, 2011; in the data active = potentiation above about 30%; note: 0% is about no effect
* marks the source's active call; other numbers are inactive results; ? = inconclusive; · = not tested or not shown. An excerpt weighted towards active compounds, which were near 6.1% of everything screened.

SMILES	D1 ag	D3 ag	DRD3 antagonist	D1 antag	D1 potentiator
C=CCn1cc(CN2CCC(C(=O)Nc3cccc(-c4cccc(F)c4)c3)CC2)c(C)n1	26.9	-10.3	0.0	-38.6*	-8.3
CC1CCC2(CC1)SCC(=O)N2c1ccccc1 (stereo unspecified)	0.6	-1.1	-1.4	12.6	-4.8
COc1ccc(CCNC(=O)CCn2c(=O)c3ccccc3n(Cc3ccccc3F)c2=O)cc1OC	-0.3	0.9	·	-1.1	0.8
Nc1nnnn1-c1ccccc1	·	9.2	·	·	·
CC(=O)N(Cc1c(C)nn(-c2ccccc2)c1Cl)c1ccc(Cl)cc1	·	-5.3	-1.8	·	·
CCc1ccccc1N(C)C(=O)c1cnc(N2CCOCC2)c2ccccc12	0.0	5.2	·	-12.6	-3.4
Brc1ccc(NC2=Nc3ccccc3CC2)cc1	1.9	0.4	-14.1	-30.0*	-5.6
Cc1ccn2c(-c3csc(NCc4ccccc4)n3)c(C)nc2c1	8.2	5.5	11.6	-33.3*	-17.4
Cc1cc2nc(-c3ccc(Br)cc3)cc(C(F)(F)F)n2n1	-0.5	-0.6	·	-2.2	-1.4
CC(C)(C)c1nnc(N/N=C/c2ccccc2O)n(N)c1=O	2.9	33.5*	78.4	-19.8	-8.9
CCCc1ccccc1OCCNS(=O)(=O)c1cc2c(cc1C)OCC(=O)N2	3.5	41.8*	4.1	-5.4	-8.9
Cc1c(C)n(CCc2ccccc2)c2ncnc(NN)c12	7.7	4.9	-7.6	0.0	-6.1
CCOC(=O)c1ccc(NC(=O)C2CCN(C(=O)N3CC(C)Oc4ccc(C)cc43)CC2)cc1 (stereo unspecified)	0.6	3.6	·	-12.2	-1.4
C=CCn1c(N)c(C(=O)OC(C)(C)C)c2nc3ccccc3nc21	2.5	3.4	15.9	16.7	0.1
Cc1ccc(NC(=O)NCCN2CCCCC2)cc1	2.9	-22.1	-17.3	3.2	-3.2
O=C(NC1CCCC1)C(c1ccncc1)N(C(=O)Cc1cccs1)c1ccc(F)cc1 (stereo unspecified)	2.2	38.4*	11.0	-9.7	-8.1
Cc1ccc(OCC(=O)NNC(=O)Cc2ccc(S(=O)(=O)N3CCOCC3)s2)cc1	1.6	-13.5	-15.3	-49.3*	-2.3
O=C(C1CCN(S(=O)(=O)c2ccccc2F)CC1)N1CCc2ccccc21	6.0	-2.7	-8.1	-6.2	2.9
c1ccc(N2CCN(c3nc(NCc4ccco4)c4ccccc4n3)CC2)cc1	1.2	-16.6	-20.7	-77.6*	-16.5
Cc1cccnc1C(NC(=O)C1CCN(Cc2ccc(Cl)cc2)CC1)c1ccc(F)cc1 (stereo unspecified)	·	-17.4	0.0	·	·
Cc1cc(OCC(=O)N2CCN(c3ccc(F)cc3)CC2)c2c(C)cc(=O)oc2c1	-0.2	4.4	-6.7	-32.7*	-3.1
Cc1cc(C)c2c(=O)n(CC(=O)Nc3cccc(Cl)c3C)sc2n1	37.4*	-3.3	-21.4	-3.4	-6.6
O=C(N/N=C/c1cc([N+](=O)[O-])ccc1O)C(O)(c1ccccc1)c1ccccc1	2.3	-22.7	-55.5*	-4.6	-3.1
Cc1c(CN2CCCCC2C)c(=O)n(-c2ccccc2)n1C (stereo unspecified)	0.6	-12.9	-58.2*	-20.2	-1.2
O=C(O)c1ccc(S(=O)(=O)/N=C2\C=C(Nc3ccccc3F)C(=O)c3ccccc32)cc1	-0.4	-28.3	-106.5*	-2.3	-0.7
SMILES	D1 ag	D3 ag	DRD3 antagonist	D1 antag	D1 potentiator
CCc1ccc(C2c3c(-c4ccccc4O)n[nH]c3C(=O)N2Cc2cccnc2)cc1 (stereo unspecified)	0.3	-21.3	·	10.5	5.0
COc1ccc(Cl)cc1NC(=O)CCc1c(C)nc2c(c1C)c(=O)n(C)c(=O)n2C	0.1	2.4	·	1.9	5.4
COc1ccccc1NC(=O)CSc1nnc(-c2nonc2NC(C)=O)n1-c1ccccc1	-2.6	3.1	·	-2.0	0.5
Cc1ccc(N2CC(C)Cn3c2nc2c3c(=O)n(CC(=O)O)c(=O)n2C)cc1 (stereo unspecified)	-1.0	-6.4	·	14.0	-1.5
CCOc1ccc(CN2CCN(Cc3[nH]c4ccccc4c3C)CC2CCO)cc1 (stereo unspecified)	47.6*	-12.7	-17.0	-1.4	-0.9
Cc1nc2nc(SCc3c(F)cccc3Cl)nn2c(C)c1Cc1ccccc1	-1.3	-12.1	·	14.1	-1.8
CCCN(CCO)Cc1ccc(Cl)c(Cl)c1	-0.2	-32.0	-58.7*	-17.1	-9.8
Cn1nnnc1Sc1ncnc2scc(-c3ccc(N)cc3)c12	3.2	·	·	-4.1	7.0
Cc1c(Cl)cccc1NC(=O)c1ccc2nc(C(C)C)oc2c1	3.3	6.7	·	-17.8	-1.4
O=C1c2ccccc2S(=O)(=O)N1CCS(=O)(=O)c1ccc(F)cc1	8.2	86.9*	-17.1	-10.2	-12.4
COc1ccc(OC)c(CNC(=O)c2cc(-c3ccc(Cl)s3)nc3ccccc23)c1	17.6	-10.6	·	-9.4	-0.8
O=C(Nc1ccccc1F)c1ccc(CN2CCN(c3ccccc3)CC2)cc1	1.5	-1.5	-53.5*	-26.2	-6.0
CCOc1ccccc1NC(=O)Cc1csc(COc2cccc(C)c2)n1	68.2*	4.3	·	0.6	1.1
O=C(N/N=C/c1c(O)n(-c2ccc(Cl)cn2)c(=O)c2ccccc12)c1ccncc1	44.5*	1.7	8.7	-6.0	-8.8
O=C(NC(Cc1ccccc1)C(=O)O)C1CCN(S(=O)(=O)c2cccc(C(F)(F)F)c2)CC1 (stereo unspecified)	1.3	3.8	-19.7	0.0	-1.9
Cc1ccc(OCC(=O)Nc2ccc(OCc3cc(=O)n4cccc(C)c4n3)cc2)cc1C	2.4	12.4	·	3.8	-0.6
Cc1cccn2c(=O)c3cc(C(=O)NCCN4CCOCC4)c(=N)n(CCCN4CCOCC4)c3nc12	6.7	-5.6	-23.0	-1.6	-8.2
CCC1(c2ccc(F)cc2)NC(=O)N(CC(=O)Nc2cccnc2Cl)C1=O (stereo unspecified)	42.9*	-20.5	0.1	6.0	5.5
CCN(CCCNC(=O)c1ccc(Sc2ccc(Cl)cc2)c(NC(C)=O)c1)c1ccccc1	5.8	-6.5	·	21.0	-0.6
CCOc1ccc(NC(=O)C2CCN(S(=O)(=O)c3c(C)noc3/C=C/c3cccs3)CC2)cc1	4.4	-18.9	·	-12.4	2.0
COc1ccc(C(=O)NCCc2ccccc2)cc1OC	1.6	-10.1	-13.9	36.3	-2.9
C/C(=N\NC(=O)Cc1ccc(Cl)cc1)c1ccccc1O	5.9	-17.2	-7.7	-35.8*	-8.2
O=C(CN1CCCCC1)Nc1ccc(S(=O)(=O)NC2CCCCC2)cc1	10.9	-8.5	-50.6*	-8.3	-6.3
COC(=O)c1ccc(N2CCN(S(=O)(=O)c3ccc(Br)cc3)CC2)c([N+](=O)[O-])c1	7.3	5.8	-12.4	-32.7*	-2.1

Bioassay records deposited in PubChem by National Center for Advancing Translational Sciences (NCATS).
